Experimental findings from ChEMBL document CHEMBL2218924, “A broad activity screen in support of a chemogenomic map for kinase signalling research and drug discovery” (Biochem J, 2013) are described below.

Structures are written as SMILES.

Usually residual activity stands for the signal under treatment as a percentage of the control signal.

The target of experiment [1] is T1, Serine/threonine-protein kinase TBK1 (Homo sapiens) (UniProt Q9UHD2).
T1 sequence (whole entry): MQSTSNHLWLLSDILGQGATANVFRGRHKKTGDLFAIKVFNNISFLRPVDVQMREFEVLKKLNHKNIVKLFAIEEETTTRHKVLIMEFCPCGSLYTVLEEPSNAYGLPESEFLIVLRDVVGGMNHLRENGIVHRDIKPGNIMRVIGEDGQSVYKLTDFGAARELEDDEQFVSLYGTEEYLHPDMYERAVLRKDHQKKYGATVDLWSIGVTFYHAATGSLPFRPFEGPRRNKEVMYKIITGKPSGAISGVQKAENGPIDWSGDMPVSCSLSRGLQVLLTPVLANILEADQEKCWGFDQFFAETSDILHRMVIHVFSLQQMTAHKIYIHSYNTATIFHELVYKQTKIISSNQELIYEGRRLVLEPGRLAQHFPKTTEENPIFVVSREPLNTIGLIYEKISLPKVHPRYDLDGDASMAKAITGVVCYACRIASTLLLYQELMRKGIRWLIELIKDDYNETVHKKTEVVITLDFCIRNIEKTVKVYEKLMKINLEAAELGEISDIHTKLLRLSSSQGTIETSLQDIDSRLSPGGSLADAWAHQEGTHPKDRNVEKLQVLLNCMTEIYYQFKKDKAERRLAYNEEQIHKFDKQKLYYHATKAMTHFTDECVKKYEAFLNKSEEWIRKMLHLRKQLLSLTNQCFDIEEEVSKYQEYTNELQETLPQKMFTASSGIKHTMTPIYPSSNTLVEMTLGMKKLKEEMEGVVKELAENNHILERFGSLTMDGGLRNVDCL
The note with it: at 10 µM.

For experiment [2], the target named is Insulin receptor-related protein (Homo sapiens) (UniProt P14616). Particulars: at 1 µM.
Insulin receptor-related protein (Homo sapiens), sequence (P14616 27-742 limits assumed): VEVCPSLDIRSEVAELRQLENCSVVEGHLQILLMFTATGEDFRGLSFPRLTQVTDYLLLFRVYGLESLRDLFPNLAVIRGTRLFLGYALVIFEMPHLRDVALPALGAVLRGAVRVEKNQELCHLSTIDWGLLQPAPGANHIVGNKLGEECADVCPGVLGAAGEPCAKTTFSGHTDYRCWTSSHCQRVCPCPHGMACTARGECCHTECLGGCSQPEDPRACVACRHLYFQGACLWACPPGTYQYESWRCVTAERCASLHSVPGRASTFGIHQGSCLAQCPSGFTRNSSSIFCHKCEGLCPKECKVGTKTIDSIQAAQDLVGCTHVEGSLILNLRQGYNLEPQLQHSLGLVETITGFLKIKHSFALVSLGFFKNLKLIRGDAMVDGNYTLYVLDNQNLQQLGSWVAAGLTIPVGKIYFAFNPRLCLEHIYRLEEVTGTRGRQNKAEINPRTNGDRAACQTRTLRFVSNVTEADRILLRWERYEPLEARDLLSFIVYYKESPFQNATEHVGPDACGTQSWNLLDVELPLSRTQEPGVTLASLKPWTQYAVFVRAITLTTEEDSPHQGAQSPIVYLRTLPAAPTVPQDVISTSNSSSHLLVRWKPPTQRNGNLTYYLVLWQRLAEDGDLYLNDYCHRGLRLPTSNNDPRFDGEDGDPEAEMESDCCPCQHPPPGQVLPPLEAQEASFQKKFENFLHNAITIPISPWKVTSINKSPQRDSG
Insulin receptor-related protein (Homo sapiens), sequence (P14616 747-1297 limits assumed): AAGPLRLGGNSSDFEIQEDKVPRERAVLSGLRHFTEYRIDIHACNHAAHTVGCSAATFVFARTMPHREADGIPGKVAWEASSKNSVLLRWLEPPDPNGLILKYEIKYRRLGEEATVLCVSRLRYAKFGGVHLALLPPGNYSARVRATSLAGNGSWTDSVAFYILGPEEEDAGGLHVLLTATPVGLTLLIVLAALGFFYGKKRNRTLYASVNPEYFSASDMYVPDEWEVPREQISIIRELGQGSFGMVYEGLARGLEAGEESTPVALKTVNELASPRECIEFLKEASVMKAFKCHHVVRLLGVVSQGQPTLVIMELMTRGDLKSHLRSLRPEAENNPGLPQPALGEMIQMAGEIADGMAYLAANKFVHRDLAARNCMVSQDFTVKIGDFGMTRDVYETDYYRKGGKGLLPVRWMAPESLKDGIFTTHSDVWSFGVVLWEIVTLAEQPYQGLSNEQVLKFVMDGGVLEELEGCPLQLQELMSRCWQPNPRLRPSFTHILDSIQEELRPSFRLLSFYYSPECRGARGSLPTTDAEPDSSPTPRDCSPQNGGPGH
Experiment [3] addresses T2, Inhibitor of nuclear factor kappa-B kinase subunit beta (Homo sapiens) (UniProt O14920).
T2 sequence (whole entry): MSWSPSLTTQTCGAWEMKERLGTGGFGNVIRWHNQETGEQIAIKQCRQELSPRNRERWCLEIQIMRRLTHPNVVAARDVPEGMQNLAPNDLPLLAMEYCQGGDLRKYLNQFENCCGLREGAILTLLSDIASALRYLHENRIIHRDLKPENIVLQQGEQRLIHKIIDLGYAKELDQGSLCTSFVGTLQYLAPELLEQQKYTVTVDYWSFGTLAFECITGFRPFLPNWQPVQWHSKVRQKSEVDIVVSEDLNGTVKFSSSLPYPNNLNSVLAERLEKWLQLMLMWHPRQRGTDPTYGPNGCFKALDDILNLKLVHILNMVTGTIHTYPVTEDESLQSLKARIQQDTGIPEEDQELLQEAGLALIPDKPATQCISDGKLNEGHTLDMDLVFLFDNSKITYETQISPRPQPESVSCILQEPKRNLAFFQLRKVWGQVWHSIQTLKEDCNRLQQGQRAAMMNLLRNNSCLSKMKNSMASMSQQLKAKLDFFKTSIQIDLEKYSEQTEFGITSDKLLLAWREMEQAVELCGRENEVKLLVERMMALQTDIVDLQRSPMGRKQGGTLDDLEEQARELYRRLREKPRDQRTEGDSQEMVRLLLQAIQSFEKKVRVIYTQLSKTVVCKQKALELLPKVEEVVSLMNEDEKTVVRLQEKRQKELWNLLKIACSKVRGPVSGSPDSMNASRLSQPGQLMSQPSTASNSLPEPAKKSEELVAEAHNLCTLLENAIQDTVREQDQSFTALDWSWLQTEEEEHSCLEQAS
The note with it: at 1 µM.

The target of experiment [4] is T2, Inhibitor of nuclear factor kappa-B kinase subunit beta (Homo sapiens). The note with it: at 10 µM.
Experiment [5] concerns the target Interleukin-1 receptor-associated kinase 1 (Homo sapiens) (UniProt P51617). The note with it: at 10 µM.
For experiment [6], the target named is Insulin receptor (Homo sapiens) (UniProt P06213). The note with it: at 1 µM.
Insulin receptor (Homo sapiens), sequence (P06213 28-758 limits assumed): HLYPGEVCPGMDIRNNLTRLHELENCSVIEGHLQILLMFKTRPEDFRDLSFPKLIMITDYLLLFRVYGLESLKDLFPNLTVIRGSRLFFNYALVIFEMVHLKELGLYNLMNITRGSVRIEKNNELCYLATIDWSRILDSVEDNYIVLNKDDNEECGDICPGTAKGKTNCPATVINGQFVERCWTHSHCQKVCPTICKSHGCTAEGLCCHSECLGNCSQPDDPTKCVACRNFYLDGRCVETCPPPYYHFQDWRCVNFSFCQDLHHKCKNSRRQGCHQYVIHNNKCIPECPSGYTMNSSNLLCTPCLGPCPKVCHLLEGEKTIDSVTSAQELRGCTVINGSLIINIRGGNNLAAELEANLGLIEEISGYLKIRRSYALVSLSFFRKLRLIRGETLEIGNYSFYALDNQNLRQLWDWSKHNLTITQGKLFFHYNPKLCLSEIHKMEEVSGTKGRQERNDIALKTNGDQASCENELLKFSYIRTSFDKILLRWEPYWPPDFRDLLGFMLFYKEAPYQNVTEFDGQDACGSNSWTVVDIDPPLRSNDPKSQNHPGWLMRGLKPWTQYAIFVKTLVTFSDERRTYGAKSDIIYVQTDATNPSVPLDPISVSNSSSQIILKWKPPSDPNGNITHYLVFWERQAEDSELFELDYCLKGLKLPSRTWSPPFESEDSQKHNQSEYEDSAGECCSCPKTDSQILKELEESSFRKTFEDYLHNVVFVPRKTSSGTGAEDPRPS
Insulin receptor (Homo sapiens), sequence (P06213 763-1382 limits assumed): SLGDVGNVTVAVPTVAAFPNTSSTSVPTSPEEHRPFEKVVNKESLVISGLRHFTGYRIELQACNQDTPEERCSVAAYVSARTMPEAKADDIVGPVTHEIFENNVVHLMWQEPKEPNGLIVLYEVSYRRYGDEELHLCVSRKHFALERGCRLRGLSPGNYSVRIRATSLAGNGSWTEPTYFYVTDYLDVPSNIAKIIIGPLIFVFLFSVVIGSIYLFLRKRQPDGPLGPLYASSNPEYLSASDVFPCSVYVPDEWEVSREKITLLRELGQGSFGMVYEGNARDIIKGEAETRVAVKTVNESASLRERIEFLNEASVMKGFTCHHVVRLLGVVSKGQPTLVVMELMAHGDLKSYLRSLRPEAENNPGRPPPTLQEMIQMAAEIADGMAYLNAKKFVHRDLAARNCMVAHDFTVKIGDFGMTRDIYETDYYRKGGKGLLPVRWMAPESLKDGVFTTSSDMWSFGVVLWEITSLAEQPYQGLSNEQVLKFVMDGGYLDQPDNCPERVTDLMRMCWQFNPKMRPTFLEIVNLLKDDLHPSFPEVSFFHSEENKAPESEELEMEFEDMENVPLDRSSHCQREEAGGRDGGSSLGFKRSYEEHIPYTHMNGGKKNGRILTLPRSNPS
For experiment [7] the target is unchanged. Particulars: at 10 µM.
The target is the same in experiment [8]. Particulars: at 1 µM. This is another data set of the same source.
For experiment [9] the target is unchanged. The note with it: at 10 µM. The source holds these as a separate data set.
Experiment [10] deals with Interleukin-1 receptor-associated kinase 1 (Homo sapiens) (UniProt P51617). The note with it: at 1 µM.
Interleukin-1 receptor-associated kinase 1 (Homo sapiens), sequence (P51617 whole entry, looked up): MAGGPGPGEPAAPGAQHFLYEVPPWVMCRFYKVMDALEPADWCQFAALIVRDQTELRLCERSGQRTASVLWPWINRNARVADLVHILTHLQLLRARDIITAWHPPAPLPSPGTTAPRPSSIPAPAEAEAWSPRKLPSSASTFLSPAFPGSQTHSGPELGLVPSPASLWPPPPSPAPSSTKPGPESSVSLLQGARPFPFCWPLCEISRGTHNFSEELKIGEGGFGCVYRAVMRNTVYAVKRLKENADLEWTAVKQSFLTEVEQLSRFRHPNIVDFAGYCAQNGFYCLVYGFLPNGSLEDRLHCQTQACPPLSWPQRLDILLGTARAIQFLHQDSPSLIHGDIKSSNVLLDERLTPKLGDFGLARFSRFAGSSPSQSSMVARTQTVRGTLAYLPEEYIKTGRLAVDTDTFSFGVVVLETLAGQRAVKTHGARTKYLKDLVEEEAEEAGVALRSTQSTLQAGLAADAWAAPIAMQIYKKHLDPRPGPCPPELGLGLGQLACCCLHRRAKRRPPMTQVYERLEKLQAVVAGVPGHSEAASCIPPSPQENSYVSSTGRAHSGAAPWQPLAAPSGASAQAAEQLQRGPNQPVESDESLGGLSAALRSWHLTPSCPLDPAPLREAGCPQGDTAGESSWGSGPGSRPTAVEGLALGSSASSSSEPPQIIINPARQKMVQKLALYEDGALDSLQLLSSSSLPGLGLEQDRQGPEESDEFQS
The target of experiment [11] is T3, Interleukin-1 receptor-associated kinase 4 (Homo sapiens) (UniProt Q9NWZ3).
T3 sequence (whole entry): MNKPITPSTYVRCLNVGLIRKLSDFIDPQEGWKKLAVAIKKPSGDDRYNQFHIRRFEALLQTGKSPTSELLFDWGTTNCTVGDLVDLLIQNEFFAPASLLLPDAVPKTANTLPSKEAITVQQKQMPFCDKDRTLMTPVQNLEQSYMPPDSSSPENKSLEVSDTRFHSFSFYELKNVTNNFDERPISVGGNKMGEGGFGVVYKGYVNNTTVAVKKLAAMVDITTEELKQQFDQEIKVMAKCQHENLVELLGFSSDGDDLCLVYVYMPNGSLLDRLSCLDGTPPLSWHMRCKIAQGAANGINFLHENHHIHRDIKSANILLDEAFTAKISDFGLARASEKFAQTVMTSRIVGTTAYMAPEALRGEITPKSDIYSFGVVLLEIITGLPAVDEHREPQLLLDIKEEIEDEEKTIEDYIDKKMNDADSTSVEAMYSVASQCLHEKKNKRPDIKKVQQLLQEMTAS
The note with it: at 1 µM.

Experiment [12] deals with T3, Interleukin-1 receptor-associated kinase 4 (Homo sapiens). The note with it: at 10 µM.
For experiment [13], the target named is T4, Tyrosine-protein kinase ITK/TSK (Homo sapiens) (UniProt Q08881).
T4 sequence (whole entry): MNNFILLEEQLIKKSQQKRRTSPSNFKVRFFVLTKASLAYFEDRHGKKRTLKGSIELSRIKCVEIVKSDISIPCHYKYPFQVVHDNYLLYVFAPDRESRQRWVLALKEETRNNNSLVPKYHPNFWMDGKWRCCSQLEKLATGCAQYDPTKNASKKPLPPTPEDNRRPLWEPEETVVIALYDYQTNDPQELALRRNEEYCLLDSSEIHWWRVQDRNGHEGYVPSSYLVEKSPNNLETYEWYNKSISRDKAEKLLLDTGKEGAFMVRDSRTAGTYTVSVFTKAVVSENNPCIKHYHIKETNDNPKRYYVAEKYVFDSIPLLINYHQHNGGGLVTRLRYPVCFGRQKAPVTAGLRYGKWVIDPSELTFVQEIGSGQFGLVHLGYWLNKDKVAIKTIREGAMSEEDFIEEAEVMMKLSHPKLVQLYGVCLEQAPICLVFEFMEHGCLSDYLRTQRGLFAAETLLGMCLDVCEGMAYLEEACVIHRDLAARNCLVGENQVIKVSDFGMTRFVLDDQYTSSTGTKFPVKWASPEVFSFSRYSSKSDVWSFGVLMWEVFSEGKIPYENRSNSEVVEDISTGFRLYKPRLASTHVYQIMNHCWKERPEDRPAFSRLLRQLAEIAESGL
Particulars: at 1 µM.

The target in experiment [14] is T5, Inhibitor of nuclear factor kappa-B kinase subunit alpha (Homo sapiens) (UniProt O15111).
T5 sequence (whole entry): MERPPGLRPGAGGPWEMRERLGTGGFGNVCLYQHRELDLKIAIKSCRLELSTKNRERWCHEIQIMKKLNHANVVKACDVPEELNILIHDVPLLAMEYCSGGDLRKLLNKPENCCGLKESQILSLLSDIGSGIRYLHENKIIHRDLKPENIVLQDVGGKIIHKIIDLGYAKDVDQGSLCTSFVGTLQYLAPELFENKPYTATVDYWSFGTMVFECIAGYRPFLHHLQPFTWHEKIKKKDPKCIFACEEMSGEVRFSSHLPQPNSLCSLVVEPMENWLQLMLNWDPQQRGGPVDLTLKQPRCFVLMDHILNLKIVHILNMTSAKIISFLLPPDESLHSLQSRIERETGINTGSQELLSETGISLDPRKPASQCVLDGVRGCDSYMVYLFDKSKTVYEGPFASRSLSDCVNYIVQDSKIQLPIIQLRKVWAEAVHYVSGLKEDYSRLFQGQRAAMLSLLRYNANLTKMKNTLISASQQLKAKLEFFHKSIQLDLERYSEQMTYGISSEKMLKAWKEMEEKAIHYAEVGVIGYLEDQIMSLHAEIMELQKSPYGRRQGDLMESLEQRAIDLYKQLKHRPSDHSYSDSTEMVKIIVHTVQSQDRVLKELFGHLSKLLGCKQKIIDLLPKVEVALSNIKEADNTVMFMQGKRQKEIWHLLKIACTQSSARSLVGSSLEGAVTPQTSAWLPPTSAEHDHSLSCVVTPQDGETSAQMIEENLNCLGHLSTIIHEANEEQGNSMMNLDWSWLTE
The note with it: at 10 µM.

In experiment [15] the target is Insulin receptor-related protein (Homo sapiens) (UniProt P14616). Particulars: at 10 µM.
In experiment [16] the target is T6, TGF-beta receptor type-1 (Homo sapiens) (UniProt P36897).
T6 sequence (whole entry): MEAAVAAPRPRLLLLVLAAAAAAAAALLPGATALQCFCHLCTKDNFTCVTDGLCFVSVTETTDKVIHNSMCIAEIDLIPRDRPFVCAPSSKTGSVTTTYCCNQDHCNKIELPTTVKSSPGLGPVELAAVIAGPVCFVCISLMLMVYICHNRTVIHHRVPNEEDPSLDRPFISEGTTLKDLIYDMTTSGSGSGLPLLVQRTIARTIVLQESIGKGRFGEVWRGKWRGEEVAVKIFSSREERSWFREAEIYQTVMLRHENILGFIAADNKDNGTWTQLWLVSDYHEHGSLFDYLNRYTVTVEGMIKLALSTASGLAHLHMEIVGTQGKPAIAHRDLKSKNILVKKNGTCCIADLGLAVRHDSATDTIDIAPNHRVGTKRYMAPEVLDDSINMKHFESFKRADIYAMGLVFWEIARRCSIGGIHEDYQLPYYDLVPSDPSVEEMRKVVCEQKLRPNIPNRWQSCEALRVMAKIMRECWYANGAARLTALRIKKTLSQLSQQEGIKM
Particulars: at 10 µM.

The target in experiment [17] is T5, Inhibitor of nuclear factor kappa-B kinase subunit alpha (Homo sapiens). The note with it: at 1 µM.
The target of experiment [18] is T6, TGF-beta receptor type-1 (Homo sapiens). The note with it: at 1 µM.
The target in experiment [19] is Insulin-like growth factor 1 receptor (Homo sapiens) (UniProt P08069). Particulars: at 1 µM.
Insulin-like growth factor 1 receptor (Homo sapiens), sequence (P08069 31-736 limits assumed): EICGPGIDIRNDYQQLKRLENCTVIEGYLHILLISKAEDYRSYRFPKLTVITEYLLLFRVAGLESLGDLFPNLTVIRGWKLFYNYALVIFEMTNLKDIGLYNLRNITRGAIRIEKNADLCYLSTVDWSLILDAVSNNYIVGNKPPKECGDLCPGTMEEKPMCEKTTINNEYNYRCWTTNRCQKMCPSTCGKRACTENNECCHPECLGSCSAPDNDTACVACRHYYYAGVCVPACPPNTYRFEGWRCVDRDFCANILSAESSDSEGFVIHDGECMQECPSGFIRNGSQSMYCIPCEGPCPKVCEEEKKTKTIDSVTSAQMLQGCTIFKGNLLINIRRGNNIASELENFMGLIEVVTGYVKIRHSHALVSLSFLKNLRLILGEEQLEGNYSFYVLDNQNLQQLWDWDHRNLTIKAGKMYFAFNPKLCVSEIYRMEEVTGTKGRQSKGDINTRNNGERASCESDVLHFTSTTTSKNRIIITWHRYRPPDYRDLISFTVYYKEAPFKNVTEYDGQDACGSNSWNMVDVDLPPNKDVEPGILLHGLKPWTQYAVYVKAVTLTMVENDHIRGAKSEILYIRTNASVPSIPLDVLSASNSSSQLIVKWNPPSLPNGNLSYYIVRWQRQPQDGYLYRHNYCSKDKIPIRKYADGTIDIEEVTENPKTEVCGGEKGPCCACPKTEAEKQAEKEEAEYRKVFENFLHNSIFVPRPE
Insulin-like growth factor 1 receptor (Homo sapiens), sequence (P08069 741-1367 limits assumed): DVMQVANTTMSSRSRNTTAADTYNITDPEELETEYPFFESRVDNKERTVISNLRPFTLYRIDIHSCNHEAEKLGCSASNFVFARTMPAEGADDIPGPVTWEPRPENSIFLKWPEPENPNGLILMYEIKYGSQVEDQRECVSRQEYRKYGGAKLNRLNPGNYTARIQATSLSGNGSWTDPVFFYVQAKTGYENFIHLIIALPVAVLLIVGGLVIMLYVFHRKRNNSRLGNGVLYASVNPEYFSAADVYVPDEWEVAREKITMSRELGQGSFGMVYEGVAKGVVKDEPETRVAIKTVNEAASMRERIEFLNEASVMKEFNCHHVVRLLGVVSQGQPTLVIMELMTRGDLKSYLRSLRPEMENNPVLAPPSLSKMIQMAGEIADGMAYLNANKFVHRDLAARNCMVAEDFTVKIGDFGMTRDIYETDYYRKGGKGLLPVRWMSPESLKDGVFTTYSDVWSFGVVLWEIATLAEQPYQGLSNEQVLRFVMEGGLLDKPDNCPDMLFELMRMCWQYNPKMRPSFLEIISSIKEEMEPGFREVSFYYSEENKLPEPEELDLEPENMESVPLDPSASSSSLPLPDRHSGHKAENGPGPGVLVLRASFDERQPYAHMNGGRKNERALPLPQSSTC
The target is the same in experiment [20]. Particulars: at 10 µM.

On to `Fc1ccc(-c2nc3n(c2-c2ccncc2)CCS3)cc1`, for which the values for the residual activity in [1] and in experiment [2] were 89% and 128%, respectively.

For the compound `O=S(=O)(NCCNC/C=C/c1ccc(Br)cc1)c1cccc2cnccc12`, the residual activity in experiment [1] was found to be 66%; in [3], 126%; in experiment [4] it was 100%; in experiment [5], 75%.

As for `O=C1NC(=O)C(c2cn(CCCO)c3ncccc23)=C1c1cnccn1`, the residual activity was 67% in experiment [1]; 122% in experiment [6]; 96% in experiment [7]; 94% in [8]; 92% in [9]; 98% in experiment [10]. The residual activity was 98% in [5], 87% in experiment [11], 70% in experiment [12] and 94% in [13].

With `CSc1nc(-c2ccc(F)cc2)c(-c2ccnc(NC(C)c3ccccc3)c2)[nH]1` (centres undefined), the residual activity in experiment [1] was determined as 77%; in [14], 95%; in [6], 126%; in [7] it was 93%; in experiment [8], 102%; in [9], 98%. Besides, the residual activity was 23% in experiment [11], 13% in [12], 73% in experiment [15] and 70% in experiment [13].

On to `O=c1c(-c2ccc(F)cc2)c(-c2ccncc2)[nH]n1-c1ccc(Cl)cc1`, for which the residual activity in experiment [16] stood at 30%; in [17] it was 131%.

Regarding `O=C1NC(=O)c2c1c1c3ccccc3[nH]c1n1cncc21`, the residual activity is 35% in experiment [1]; 91% in [18]; 45% in experiment [19]; 30% in [20]; 63% in [17]; 55% in experiment [14]. Also, the residual activity was 94% in experiment [3]; 80% in experiment [4]; 10% in experiment [6]; 15% in experiment [7]; 31% in experiment [8]; 19% in experiment [9]. For the same compound, the residual activity in experiment [10] came out at 76%; in [5] it was 66%; in experiment [11], 61%; in experiment [12], 56%; in [2], 5%; in experiment [15], 3%. The residual activity in experiment [13] was 85%.

In the case of `O=C(Nc1ccc(Cl)cc1)c1ccccc1NCc1ccncc1`, the residual activity in [6] came to 100%; in experiment [7], 79%; in [8] it was 102%; in experiment [9], 100%.

Consider `CCOc1nc(NC(=O)Cc2cc(OC)ccc2OC)cc(N)c1C#N`, for which the results for the residual activity in [1], in experiment [11] and in experiment [12] were 68%, 81% and 81%, respectively.

For the compound `O=C1Cc2c([nH]c3ccc([N+](=O)[O-])cc23)-c2ccccc2N1`, the residual activity in experiment [1] amounted to 37%; in experiment [16], 65%; in experiment [17], 114%; in experiment [14], 101%.

For the compound `c1ccc(-c2cnc(Nc3ccc(OCCN4CCCC4)cc3)s2)cc1`, the residual activity in [1] worked out at 23%; in experiment [16], 74%; in experiment [17] it was 77%; in experiment [14], 66%; in [3], 116%; in [5], 42%. In addition, the residual activity was 124% in [11]; 80% in experiment [12]; 135% in experiment [2]; 65% in experiment [15]; 81% in experiment [13].

Take `CC(C)(C)c1nc2c3ccc(F)cc3c3c(=O)[nH]ccc3c2[nH]1`: the residual activity stood at 3% in experiment [1]; 52% in [17]; 32% in experiment [14]; 27% in [4]; 55% in experiment [10]; 62% in experiment [5]. Further, the residual activity in [11] was found to be 61%; in experiment [12], 53%; in [2] it was 101%; in experiment [15], 52%.
